Source: PubChem (National Center for Advancing Translational Sciences (NCATS))
TRb SRC2 PPI – qHTS for Inhibitors of the Interaction of Thyroid Hormone Receptor and Steroid Receptor Coregulator 2; Thyroid hormone receptor beta (Homo sapiens), P10828; TRbeta-SRC2 peptide binding, fluorescence polarization; receptor liganded with 1 µM T3; Potency, µM (titrated, usually from 106 µM), without a hit: at the top dose activity change, negative = inhibition, hits mostly inhibitors; 0.065% of 280,000 active;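 note: plate controls were bound peptide for no effect and peptide without receptor for full effect; nearly all actives have a fitted effect of over 50% in size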
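Human TRb LBD (0.6 uM) plus Texas Red-labeled SRC2 peptide (20 nM), 1uM T3, 5% DMSO, 5 hr at ambient temperature. Decreased polarization (555/632 nm) flags inhibition; data normalized to free and bound peptide controls.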
TR SRC2 fluor cs – Total Fluorescence Counterscreen for Inhibitors of the Interaction of Thyroid Hormone Receptor and Steroid Receptor Coregulator 2. TRb/SRC2 Texas Red total fluorescence interference. Potency, µM (highest dose often 106 µM), for inactives: at the top dose fluorescence change, negative = quenching. 0.29% of 280,000 active; active = well fitted curve in either direction with a large enough effect; inconclusive = small, poorly fitted or top-dose-only effect
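Flags fluorescent or light-absorbing compounds by total fluorescence, S + 2P, at 555 nm excitation and 632 nm emission. Mixture: 20 nM Texas Red SRC2 peptide, 0.6 uM human TRb LBD, 1 uM T3, 5% DMSO; compound exposure 5 h at ambient temperature.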
JMJD2E inh – qHTS Assay for Inhibitors of Human Jumonji Domain Containing 2E (JMJD2E) | Lysine-specific demethylase 4E (Homo sapiens), B2RXH2 | JMJD2E catalytic domain, FDH-coupled NADH fluorescence (FDH is formaldehyde dehydrogenase) | Potency, µM (titrated, usually from 57.1 µM), for inactives: at the highest dose activity change, negative = inhibition, hits mostly inhibitors | 1.6% of 230,000 active; active = well fitted inhibition curve with a large enough effect, not every such curve was filed as active; inconclusive = small, poorly fitted or top-dose-only effect, or another doubt; inactive = no such curve, though single readings can be large or run the other way;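 note: 0% = wells with enzyme and -100% = buffer wells without enzyme; nearly all actives have a fitted effect of over 50% in size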
Target sequence (B2RXH2 1-337 limits assumed): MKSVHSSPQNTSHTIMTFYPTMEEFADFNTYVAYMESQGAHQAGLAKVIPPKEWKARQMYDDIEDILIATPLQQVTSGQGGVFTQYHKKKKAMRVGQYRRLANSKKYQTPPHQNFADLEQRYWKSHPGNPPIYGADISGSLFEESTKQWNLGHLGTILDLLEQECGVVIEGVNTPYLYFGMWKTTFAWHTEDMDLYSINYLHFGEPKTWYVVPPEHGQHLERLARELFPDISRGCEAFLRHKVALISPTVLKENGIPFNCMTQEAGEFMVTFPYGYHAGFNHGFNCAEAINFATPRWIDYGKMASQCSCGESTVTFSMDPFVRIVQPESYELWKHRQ
Tau ThT inhib – qHTS for Inhibitors of Tau Fibril Formation, Thioflavin T Binding; AID 1460, 2008; Potency, µM (highest dose often 57.4 µM), inactives show top-dose activity, negative = inhibition, actives largely listed as inhibitors; Microtubule-associated protein tau (Homo sapiens), P10636; recombinant tau K18 P301L, heparin-induced fibrillization, ThT fluorescence; 2.1% of 270,000 active; note: nearly all actives have a fitted effect of over 55% in size
Target sequence (P10636 561-689 P618L limits assumed): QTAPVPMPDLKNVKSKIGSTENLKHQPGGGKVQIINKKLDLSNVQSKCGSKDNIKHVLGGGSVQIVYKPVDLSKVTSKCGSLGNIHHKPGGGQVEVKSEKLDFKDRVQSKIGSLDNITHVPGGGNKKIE
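Tau K18 P301L fragment (15 uM unlabeled plus 0.24 uM Alexa 594-labeled) in 100 mM sodium acetate pH 7 with compound, fibrillization induced by 20 uM heparin for 6 hr at 37 C. Thioflavin T (30 uM) added, fluorescence read after 1 hr (ex 450, em 510 nm).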
Tau FP inhib – qHTS for Inhibitors of Tau Fibril Formation, Fluorescence Polarization; K18 P301L tau heparin fibrillization, Alexa594 FP, 6 h; Potency, µM (doses to about 57.7 µM), for inactives: at the highest dose activity, negative = inhibition, actives largely listed as inhibitors; 0.39% of 280,000 active; note: nearly all actives have a fitted effect of over 55% in size
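Steps: dispense K18 P301L tau (15 uM plus 0.24 uM Alexa 594 tracer, final) in pH 7 sodium acetate; add compound; add heparin (20 uM final); incubate 6 hr, 37 C; add ThT (30 uM final); after 1 hr ambient, read FP.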
Tau fluor cs – Counterscreen qHTS for Inhibitors of Tau Fibril Formation, Fluorescence Polarization; AID 1463, 2008; Potency, µM (doses to about 57.7 µM), for inactives: at the top dose activity change, negative = decrease; 0.93% of 280,000 active; tau K18 P301L Alexa594 fluorescence, heparin fibrillization; note: nearly all actives have a fitted effect of over 55% in size
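Human tau K18 P301L (15 uM unlabeled, 0.24 uM Alexa 594-labeled) in 100 mM sodium acetate pH 7 with 20 uM heparin, 6 hr at 37 C. ThT 30 uM added, 1 hr ambient; Alexa 594 FP and total fluorescence read at 555/632 nm.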
* hit, by the source's call; [ ] = dose if it differs, or a comment. Rows were chosen to be rich in hits. Some 3.5% of all compounds tested hit in one or more screens of this group. Unless noted, calls come from the whole dose curve; as a rule, active = well fitted curve in the direction sought with a large enough effect; inconclusive = small, poorly fitted or top-dose-only effect, or another doubt; inactive = no such curve, though single readings can be large; an effect the other way counts as inactive or inconclusive. Unless noted, % is set by controls: 0 for no effect and ±100 for the full control effect; potency is the fitted concentration of half-maximal effect.

Results for Nc1ccc(-c2nc3ccc(-c4nc5ccccc5o4)cc3[nH]2)cc1 ?
TRb SRC2 PPI: 1%; TR SRC2 fluor cs: -18%; JMJD2E inh: inconclusive; Tau ThT inhib: 8.9µM*; Tau FP inhib: 2%; Tau fluor cs: 16µM*[quencher]

Results for Cc1ccc(C)n1-c1ccc(N2CCOCC2)cc1 ?
TRb SRC2 PPI: -26%; TR SRC2 fluor cs: 1%; JMJD2E inh: inconclusive; Tau ThT inhib: 8.9µM*; Tau FP inhib: -15%; Tau fluor cs: -8%

What do the screens show for `C/C(=N\NC(=O)c1cc(-c2cccc([N+](=O)[O-])c2)n[nH]1)c1ccccc1O`?
TRb SRC2 PPI: -2%; TR SRC2 fluor cs: -7%; JMJD2E inh: 25µM*; Tau ThT inhib: 2µM*; Tau FP inhib: -5%; Tau fluor cs: inconclusive

What do the screens show for `OC[C@@H]1[C@@H](c2ccc(Cl)cc2)C(c2ccccc2)=NN1c1ccccc1`?
TRb SRC2 PPI: 2%; TR SRC2 fluor cs: -3%; Tau ThT inhib: inconclusive; Tau FP inhib: 7%[81.3 µM]; Tau fluor cs: 10µM*[quencher]

What do the screens show for `CC(=O)N1CCc2cc(CNS(=O)(=O)c3ccc(Br)s3)ccc21`?
TRb SRC2 PPI: -1%; TR SRC2 fluor cs: 0%; Tau ThT inhib: -5%; Tau FP inhib: 0%; Tau fluor cs: -9%

What do the screens show for `COc1ccc(NC(=O)NC(C)(C(F)(F)F)C(F)(F)F)cc1`?
TRb SRC2 PPI: 0%; TR SRC2 fluor cs: 1%; JMJD2E inh: 9%; Tau ThT inhib: -7%; Tau FP inhib: 5%; Tau fluor cs: -4%

How did COc1cc2c(=O)n(Cc3ccccc3)c(=O)n(CC(=O)NCc3ccco3)c2cc1OC do in these assays?
TRb SRC2 PPI: -18%; TR SRC2 fluor cs: -1%; JMJD2E inh: inconclusive; Tau ThT inhib: -13%; Tau FP inhib: inconclusive; Tau fluor cs: -2%

How did Cc1ccc2c(c1)Sc1c(ccc3ccccc13)N2 do in these assays?
TRb SRC2 PPI: 4%; TR SRC2 fluor cs: -3%; JMJD2E inh: -14%; Tau ThT inhib: 3.2µM*; Tau FP inhib: 0%; Tau fluor cs: 14µM*[quencher]

What do the screens show for `O=C(Nc1nc2ccc(F)cc2s1)C1CCN(S(=O)(=O)c2cc([N+](=O)[O-])ccc2Cl)CC1`?
TRb SRC2 PPI: 2%; TR SRC2 fluor cs: -11%; JMJD2E inh: -16%; Tau ThT inhib: inconclusive; Tau FP inhib: inconclusive; Tau fluor cs: 7.1µM*[quencher]

What do the screens show for `O=C(CO/N=C/c1ccc(OC(F)F)cc1)NC1CCCCC1`?
TRb SRC2 PPI: -3%; TR SRC2 fluor cs: -3%; JMJD2E inh: 7%; Tau ThT inhib: -2%; Tau FP inhib: 1%; Tau fluor cs: -2%

How did Nc1n[nH]c(N)c1N=Nc1ccc(F)cc1 do in these assays?
TRb SRC2 PPI: -5%; TR SRC2 fluor cs: -11%; JMJD2E inh: 2%; Tau ThT inhib: inconclusive; Tau FP inhib: 1%; Tau fluor cs: inconclusive

What do the screens show for `Cc1cc(N2CCN(C)CC2)nc2ccc(NC(=O)c3ccc(Br)o3)cc12`?
TRb SRC2 PPI: -3%; TR SRC2 fluor cs: -10%; JMJD2E inh: -26%; Tau ThT inhib: inconclusive; Tau FP inhib: 9%; Tau fluor cs: inconclusive

How did CCOC(=O)C1=C(C)N=C2SCCC(=O)N2C1c1ccc(C(=O)OC)cc1 (stereo unspecified) do in these assays?
TRb SRC2 PPI: -10%; TR SRC2 fluor cs: -1%; JMJD2E inh: 4%; Tau ThT inhib: -16%; Tau FP inhib: 6%; Tau fluor cs: -13%

What do the screens show for `COc1cc2c(cc1NC(=O)Nc1ccc(F)cc1)oc1ccccc12`?
TRb SRC2 PPI: -2%; TR SRC2 fluor cs: 0%; JMJD2E inh: -18%; Tau ThT inhib: -2%; Tau FP inhib: -8%; Tau fluor cs: 6.3µM*[quencher]

How did Cc1nc(C)c(/C(O)=C\c2nc3ccc([N+](=O)[O-])cc3oc2=O)o1 do in these assays?
TRb SRC2 PPI: 2%; TR SRC2 fluor cs: -5%; JMJD2E inh: 20µM*; Tau ThT inhib: inconclusive; Tau FP inhib: 1%; Tau fluor cs: -8%

Results for CN(C)c1ccc2c(-c3ccccc3)c3ccc(=[N+](C)C)cc-3oc2c1 ?
TRb SRC2 PPI: 0.1µM*; TR SRC2 fluor cs: 0.89µM*[fluorescent]

How did C/C(=N\Nc1ccc([N+](=O)[O-])cc1)c1ccc(N2CCOCC2)cc1 do in these assays?
TRb SRC2 PPI: 1%; TR SRC2 fluor cs: -1%; JMJD2E inh: -2%; Tau ThT inhib: inconclusive; Tau FP inhib: inconclusive; Tau fluor cs: inconclusive

How did Cc1ccc(C(=O)NNc2c3ccccc3nc3ccccc23)cc1 do in these assays?
TRb SRC2 PPI: 7%; TR SRC2 fluor cs: -1%; JMJD2E inh: inactive; Tau ThT inhib: 3.2µM*; Tau FP inhib: inconclusive; Tau fluor cs: 11µM*[quencher]

What do the screens show for `CCOC(=O)c1ccc(Nc2nc3ccccc3nc2NS(=O)(=O)c2ccc(Cl)cc2)cc1`?
TRb SRC2 PPI: -2%; TR SRC2 fluor cs: 6%; Tau ThT inhib: -14%; Tau FP inhib: 11%; Tau fluor cs: -22%

How did CCC(C)(C)n1nnnc1C(c1ccccc1)N1CCN(C2CCCC2)CC1 (stereo unspecified) do in these assays?
TRb SRC2 PPI: -23%; TR SRC2 fluor cs: -1%; JMJD2E inh: 2%; Tau ThT inhib: 0%; Tau FP inhib: -7%; Tau fluor cs: -8%

How did Cc1cccn2c(=O)cc(CSc3nnc(NC(=O)C(C)C)s3)nc12 do in these assays?
TRb SRC2 PPI: -8%; TR SRC2 fluor cs: 0%; Tau ThT inhib: -6%; Tau FP inhib: -6%; Tau fluor cs: -2%

Results for O=C(Oc1cccccc1=O)c1ccccc1 ?
TRb SRC2 PPI: -3%; TR SRC2 fluor cs: 0%; JMJD2E inh: -5%; Tau ThT inhib: inconclusive; Tau FP inhib: 4%; Tau fluor cs: -8%

How did CCCCNC(=O)c1sc(=S)n2c1[nH]c(=O)c1ccccc12 do in these assays?
TRb SRC2 PPI: 9%; TR SRC2 fluor cs: -5%; JMJD2E inh: 2%; Tau ThT inhib: 16µM*; Tau FP inhib: inconclusive; Tau fluor cs: inconclusive
